Assay outcomes from PubChem BioAssay.
Shown are actives, neighbours in structure and some others; about 9.2% of the full set was active somewhere.
NPC1 promoter act – qHTS Assay for NPC1 Promoter Activators; Huh7 NPC1 promoter luciferase reporter, 24 h; Potency, µM (top dose mostly 9.22 µM), hits mostly activators; actives 2.4% (n = 320,000); AID 485313, 2010; further: nearly all actives have a fitted effect of over 60% in size
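Luminescence read-out of NPC1 promoter-driven luciferase in stably transfected Huh7 cells; compounds delivered in DMSO and left 24 h at 37C, 5% CO2, qHTS titration format.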
ELG1 DNA repair – qHTS screen for small molecules that inhibit ELG1-dependent DNA repair in human embryonic kidney (HEK293T) cells expressing luciferase-tagged ELG1; actives 2.3% (n = 330,000); AID 504467, 2011; HEK293T ELG1-luciferase reporter, luminescence, 16 h; DNA damage induced by 5-fluorouridine; Potency, µM (series often up to 46.1 µM), actives largely listed as inhibitors; further: nearly all actives have a fitted effect of over 55% in size
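Quantitative HTS, concentration-response format. 2,000 cells/well co-treated with 5-fluorouridine and compound, 16 hr in 5% CO2 at 37 °C; ONE-Glo luminescence read after 30 min.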
Rab9 prom act – qHTS Assay for Rab9 Promoter Activators. Potency, µM (doses to about 9.22 µM), most hits filed as activators. Huh7 Rab9 promoter-luciferase reporter, luminescence, 24 h. AID 485297, 2010. actives 2.8% (n = 320,000); further: nearly all actives have a fitted effect of over 60% in size
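Luminescence read-out: Huh7 cells stably expressing Rab9-luciferase, treated 24 h with compound at 37 °C, then lysed with luciferase reagent for 10 min at ambient before reading.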
ELG1 genotox – qHTS screen for small molecules that induce genotoxicity in human embryonic kidney (HEK293T) cells expressing luciferase-tagged ELG1; AID 504466, 2011; actives 1.3% (n = 330,000); HEK293T ELG1-luciferase reporter, luminescence, 16 h; Potency, µM (series often up to 46 µM), most hits filed as activators; further: nearly all actives have a fitted effect of over 60% in size
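Genotoxic stress is detected as increased luminescence from luciferase-tagged ELG1 in HEK293T cells, measured with ONE-Glo after a 16 hr treatment at 37 °C.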
FLuc modulator – qHTS profiling assay for firefly luciferase inhibitor/activator using purifed enzyme and Km concentrations of substrates (counterscreen for miR-21 project) | AID 588342, 2011 | Potency, µM (highest dose often 57.5 µM), usual class: inhibitors | actives 6.9% (n = 360,000) | Luciferin 4-monooxygenase (Photinus pyralis), P08659 | purified FLuc, Km substrates, luminescence inhibition; further: nearly all actives have a fitted effect of over 55% in size
Target sequence (P08659 whole entry, looked up): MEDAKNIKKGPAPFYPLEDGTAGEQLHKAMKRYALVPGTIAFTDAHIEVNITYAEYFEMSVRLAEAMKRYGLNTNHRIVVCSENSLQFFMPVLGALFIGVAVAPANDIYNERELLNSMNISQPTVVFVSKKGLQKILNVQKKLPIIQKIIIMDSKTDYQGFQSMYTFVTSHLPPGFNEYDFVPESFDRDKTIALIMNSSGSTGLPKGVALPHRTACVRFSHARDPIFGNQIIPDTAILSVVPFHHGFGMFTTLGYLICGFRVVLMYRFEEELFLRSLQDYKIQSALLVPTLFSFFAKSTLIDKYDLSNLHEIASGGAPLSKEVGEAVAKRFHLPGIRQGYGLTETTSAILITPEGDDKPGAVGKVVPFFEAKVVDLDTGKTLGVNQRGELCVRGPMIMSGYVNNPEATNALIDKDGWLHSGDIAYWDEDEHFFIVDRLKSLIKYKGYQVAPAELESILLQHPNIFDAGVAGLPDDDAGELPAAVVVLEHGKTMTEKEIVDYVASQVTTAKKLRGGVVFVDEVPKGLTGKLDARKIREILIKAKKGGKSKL
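Purified P. pyralis luciferase, 10 nM final, with Km-level 10 uM D-luciferin and 10 uM ATP in 50 mM Tris acetate pH 7.5, 10 mM Mg acetate, 0.01% Tween-20, 0.05% BSA; 6-point qHTS titration about 60 µM downward; luminescence read.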
SMN2 splice up – qHTS Assay for Enhancers of SMN2 Splice Variant Expression. AID 1458, 2008. HEK293 SMN2-luciferase splicing reporter, luminescence, 30-36 h. Potency, µM (titrated, usually from 46.1 µM), hits mostly activators. actives 2.8% (n = 210,000); further: nearly all actives have a fitted effect of over 55% in size
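qHTS luciferase splicing reporter: luminescence rises when SMN2 exon 7 is included in transfected HEK293 cells. Compound exposure lasted 30-36 h at 37C, with 4.5 mM final sodium butyrate as control, followed by a ONE-Glo read.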
A number is an active result; . = inactive; ? = inconclusive; / = no result given; [ ] = another dose, or the depositor's remark. The call rests on the fitted dose curve; in most records, active means well fitted curve in the direction sought with a large enough effect; inconclusive means small, poorly fitted or top-dose-only effect, or another doubt; inactive means no such curve, though single readings can be large; an effect the other way counts as inactive or inconclusive.

SMILES	NPC1 promoter act	ELG1 DNA repair	Rab9 prom act	ELG1 genotox	FLuc modulator	SMN2 splice up
CC(C)(C)C(=O)Nc1nc2ccc(S(C)(=O)=O)cc2s1	?	?	1.8µM	.	?	7.9µM
O=C(CSc1ccccc1C(=O)O)Nc1ccc2c(c1)OCO2	.	.	.	.	?	/
COc1ccc(N2CCN(C(=O)Cn3c(=O)[nH]c4ccccc4c3=O)CC2)cc1	.	.	.	.	.	?
CCOc1ccccc1N1CCN(Cc2c(C)n(C)n(-c3ccccc3)c2=O)CC1	.	.	.	.	.	.
CCOc1ccc(OCC(=O)Nc2c(C(=O)Nc3ccc(C)cc3)oc3ccccc23)cc1	/	/	/	/	.	.
c1ccc(C2=NNC(=NC3CC3)SC2)cc1	?	?	0.11µM	?	1.3µM	2.5µM
c1cn2cc(CSC3CCCCC3)nc2s1	3.16µM	?	3.98µM	2.31µM	12µM	14.1µM
O=c1c2ccccc2cnn1CCOc1cccc(Br)c1	3.5µM	?	?	?	9.5µM	/
COC(=O)c1ccccc1	/	/	/	/	/	.
CCC(Oc1ccccc1)C(=O)Nc1ccc(O)c(-c2nc3cc(C)ccc3o2)c1 (centres undefined)	/	/	/	/	15µM	/
O=C(NC1CCN(C(=O)N2c3ccccc3Sc3ccccc32)CC1)c1ccccc1Cl	.	.	.	.	.	.
Cc1ccc(NC(=O)C2CCC(CNC(=O)[C@@H]3Cc4ccccc4CN3)CC2)c(C)c1 (some centres undefined)	.	.	.	.	.	/
N#C/C(=C(/O)COC(=O)c1ccccc1O)c1nc2ccccc2s1	.	.	.	.	21.3µM	.
COc1ccc(C(=O)COC(=O)c2ccccn2)cc1OC	.	?	.	.	.	/
CCCCN(C(=O)C(C)(C)Oc1ccc(Cl)cc1)c1c(N)n(CCC)c(=O)[nH]c1=O	.	.	.	.	.	/
c1ccc(CNc2ccnc(-c3ccc4c(c3)OCO4)n2)cc1	/	/	/	/	/	13µM
Cn1c(Cn2nnc(-c3ccccc3)n2)nnc1SCc1ccccc1Cl	.	.	.	.	.	.
Cc1ccc(NC(=O)Cn2cc(C(=O)C3CCCCC3)c3ccccc32)c(C)c1	/	/	/	/	.	.
Cn1c(=O)[nH]c(=O)c2c1nc(N1CCCCC1)n2CC(O)COc1ccc([N+](=O)[O-])cc1 (centres undefined)	.	?	.	.	.	/
Cc1csc(NC(=O)c2cc3ccccc3o2)n1	?	?	1.41µM	?	0.953µM	/
COC(=O)C1=C(C)N(Cc2ccccc2)C(=NCCN2CCOCC2)N[C@H]1CCc1ccccc1	.	.	.	.	.	/
O=C(NCc1ccncc1)C(=O)Nc1nc2ccccc2s1	.	.	.	.	15µM	/
Cc1ccc2c(c1)c1nc3ccccc3nc1n2C	.	?	.	?	6.75µM	/
COc1ccc2[nH]cc(CCNC(=O)C3CCCCC3)c2c1	.	.	.	.	.	/
COc1ccccc1/C=C/C(=O)N1CCC(c2ccccc2)C1 (centres undefined)	?	?	?	?	9.53µM	12.6µM
SMILES	NPC1 promoter act	ELG1 DNA repair	Rab9 prom act	ELG1 genotox	FLuc modulator	SMN2 splice up
Cc1ccc(-n2nnnc2SC(C)C(=O)NCC(=O)Nc2ccc(F)c(F)c2F)c(C)c1 (centres undefined)	.	18µM	.	.	.	.
Fc1ccccc1/C=C/c1ccc2ccccc2n1	4µM	?	2.2µM	0.33µM	0.15µM	0.89µM
CC(=O)c1cccc(NC(=O)CN2C(=O)NC(C)(C)C2=O)c1	/	?	/	.	/	/
Cc1ccc(OCCn2ncc3ccccc3c2=O)c(C)c1	.	.	.	.	.	/
COc1ccc(C(=O)Nc2ccc3ccccc3c2)cc1OC	2.82µM	?	?	?	9.53µM	/
COc1ccc(Cl)cc1C(=O)Nc1ccc2c(c1)OCCO2	?	?	.	?	1.9µM	/
COc1ccccc1OCCn1cc(/C=N/NC(N)=S)c2ccccc21	.	18.3µM	.	.	.	.
FC(F)Oc1ccc(/C=N/c2c(-c3ccc(OC(F)F)cc3)nc3n2CCS3)cc1	.	.	.	.	9.53µM	?
O=[N+]([O-])c1ccc(-c2nc(C(Cl)Cl)c3ccccc3n2)cc1	.	5.17µM	.	.	.	/
N#Cc1nc(COc2cccc(Cl)c2)oc1NCc1ccco1	.	?	?	?	19µM	.
CC(C)CN1C2CCCC1CC(NC(=S)NCc1ccco1)C2 (centres undefined)	.	.	.	.	.	.
S=C(NCCc1ccccc1)Nc1ccc(Cl)cc1	.	?	.	.	17µM	10µM
CC(=O)Nc1ccc(Sc2ccccc2C(=O)O)cn1	.	.	.[1.84 µM]	.	.	/
CC1CCCC(C)N1CCCNC(=O)Cn1ncc2c3ccccc3n(C)c2c1=O (centres undefined)	.	.	.	.	.	/
O=C(Nc1cccc2ccccc12)/C(=C/c1ccc([N+](=O)[O-])cc1)NC(=O)c1ccccc1	.	.	.	.	.	.
COc1cccc(NC(=O)C(=O)NCc2ccncc2)c1	.	?	?	?	19µM	13µM
CSc1ccc(CCNC(=O)C2CCN(c3ncnc4c3nc3n4CCCCC3)CC2)cc1	/	/	/	/	.	/
O=C(N/N=C/c1c(O)ccc2ccccc12)c1cccnc1	.	3.7µM	.	.	?	/
O=C(O)c1ccc(NC(=O)c2cn(-c3ccccc3)nc2-c2ccc(Br)cc2)cc1	.	.	.	.	3.8µM	.
Cc1ccc(C(=O)CSc2ccc(-c3ccncc3)nn2)cc1	.	?	.	.	.	.
Cc1ccc(CSc2nc3ncccc3[nH]2)cc1	0.56µM	?	0.79µM	.	2.4µM	1.8µM
C=CCCC(=O)Nc1nc(C)c(-c2csc(Nc3ccc(Cl)cc3Cl)n2)s1	.	.	.	.	26.9µM	.
COc1ccc2cc(-c3ccon3)ccc2c1	?	?	?	?	3µM	/
CC1C/C(=C\c2cccnc2)C(=O)/C(=C/c2cccnc2)C1 (centres undefined)	.	2.1µM	.	.	.	.[1.84 µM]
CCOc1ccc(S(=O)(=O)Nc2ccc(-c3ccc(N4CCCC4)nn3)cc2)cc1	/	/	/	/	.	/
Cc1cc2c(C)nc(-c3ccccc3)nc2o1	?	?	?	16.4µM	19µM	28.2µM
Nc1nncn1C(=O)CCCOc1ccc(Cl)cc1Cl	.	.	.	.	9.5µM	.
CC1(C)Cc2nc3sc(C(=O)NCCCO)c(N)c3cc2CS1	?	?	3.2µM	?	15µM	14µM
